Experimental data from PubChem BioAssay AID1159580 (chemical genetic matrix, 2015).
Among all 5,500 compounds or so, about 2,000 (36%) were called active. Inconclusive results (about 18%) are left out. Rule as the data show it: active = normalized growth mostly below about 0.91 (no sharp cut-off); inconclusive = no clear call, values can overlap the other calls; inactive = mostly above about 0.92. The list shows a part of the results.

Experiment: chemical genetic growth profiling, strain panel (AID 1159580);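 also: tested at 20 µM; growth read once vehicle control cultures reached saturation at 30 °C; 1 = growth at the plate median or of vehicle wells; lower values mean less growth of the strain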
Conditions: growth OD

Measured: normalized growth

Oc1ccc(Cl)cc1
inactive: S. cerevisiae deletion strains, locus YJR075W, strain HOC1, active compounds read low 0.993 | S. cerevisiae deletion strains, locus YKL009W, strain mrt4, active compounds read low 0.972 | S. cerevisiae deletion strains, locus YKL068W, active compounds read low 0.985 | S. cerevisiae deletion strains, locus YKL085W, strain MDH1 (second series), active compounds read low 0.978 | S. cerevisiae deletion strains, locus YKL085W, strain MDH1, active compounds read low 0.978 | S. cerevisiae deletion strains, locus YKL160W, strain elf1, active compounds read low 1.03 | S. cerevisiae deletion strains, locus YKL190W, strain CNB1, active compounds read low 0.993 | S. cerevisiae deletion strains, locus YKR001C, strain vps1, active compounds read low 0.996 | S. cerevisiae deletion strains, locus YKR026C, strain gcn3, active compounds read low 1.02 | S. cerevisiae deletion strains, locus YKR091W, strain srl3, active compounds read low 1.01 | S. cerevisiae deletion strains, locus YLL001W, strain dnm1, active compounds read low 1.02 | S. cerevisiae deletion strains, locus YLL026W, active compounds read low 1.02 | S. cerevisiae deletion strains, locus YLL041C, strain sdh2, active compounds read low 1.01 | S. cerevisiae deletion strains, locus YLR027C, strain aat2, active compounds read low 0.999 | S. cerevisiae deletion strains, locus YLR039C, strain RIC1, active compounds read low 0.983 | S. cerevisiae deletion strains, locus YLR058C, strain SHM2, active compounds read low 0.989 | S. cerevisiae deletion strains, locus YLR102C, strain apc9, active compounds read low 0.976 | S. cerevisiae deletion strains, locus YLR113W, strain HOG1, active compounds read low 1 | S. cerevisiae deletion strains, locus YLR221C, strain rsa3, active compounds read low 1.01 | S. cerevisiae deletion strains, locus YLR258W, strain gsy2, active compounds read low 1 | S. cerevisiae deletion strains, locus YLR262C, strain YPT6 (second series), active compounds read low 1.02 | S. cerevisiae deletion strains, locus YLR262C, strain YPT6, active compounds read low 0.986 | S. cerevisiae deletion strains, locus YLR268W, strain sec22, active compounds read low 0.93 | S. cerevisiae deletion strains, locus YLR320W, strain mms22, active compounds read low 1.03 | S. cerevisiae deletion strains, locus YLR330W, strain CHS5, active compounds read low 0.99 | S. cerevisiae deletion strains, locus YLR342W, strain FKS1 (second series), active compounds read low 0.995 | S. cerevisiae deletion strains, locus YLR342W, strain FKS1, active compounds read low 1.01 | S. cerevisiae deletion strains, locus YLR357W, strain rsc2, active compounds read low 1.04 | S. cerevisiae deletion strains, locus YLR370C, strain arc18, active compounds read low 1.01 | S. cerevisiae deletion strains, locus YLR371W, strain rom2, active compounds read low 0.962 | S. cerevisiae deletion strains, locus YLR384C, strain iki3, active compounds read low 1.01 | S. cerevisiae deletion strains, locus YLR418C, strain cdc73, active compounds read low 0.986 | S. cerevisiae deletion strains, locus YML016C, strain PPZ1, active compounds read low 0.99 | S. cerevisiae deletion strains, locus YML032C, strain rad52, active compounds read low 0.963 | S. cerevisiae deletion strains, locus YML120C, strain ndi1, active compounds read low 1.01 | S. cerevisiae deletion strains, locus YML124C, strain tub3, active compounds read low 0.975 | S. cerevisiae deletion strains, locus YMR058W, strain fet3, active compounds read low 1.01 | S. cerevisiae deletion strains, locus YMR078C, strain ctf18, active compounds read low 0.968 | S. cerevisiae deletion strains, locus YMR125W, strain sto1, active compounds read low 1.01 | S. cerevisiae deletion strains, locus YMR129W, active compounds read low 1.01 | S. cerevisiae deletion strains, locus YMR205C, strain PFK2, active compounds read low 1.03 | S. cerevisiae deletion strains, locus YMR223W, strain ubp8, active compounds read low 1 | S. cerevisiae deletion strains, locus YMR231W, strain pep5, active compounds read low 1.01 | S. cerevisiae deletion strains, locus YMR307W, strain GAS1, active compounds read low 1 | S. cerevisiae deletion strains, locus YNL067W, strain RPL9B, active compounds read low 0.996 | S. cerevisiae deletion strains, locus YNL071W, strain lat1, active compounds read low 1.01 | S. cerevisiae deletion strains, locus YNL128W, strain TEP1, active compounds read low 0.978 | S. cerevisiae deletion strains, locus YNL153C, strain GIM3, active compounds read low 1 | S. cerevisiae deletion strains, locus YNL183C, strain NPR1, active compounds read low 0.941 | S. cerevisiae deletion strains, locus YNL209W, strain ssb2, active compounds read low 1 | S. cerevisiae deletion strains, locus YNL233W, strain BNI4, active compounds read low 0.988 | S. cerevisiae deletion strains, locus YNL248C, strain rpa49, active compounds read low 1 | S. cerevisiae deletion strains, locus YNL250W, strain rad50, active compounds read low 0.97 | S. cerevisiae deletion strains, locus YNL271C, strain bni1, active compounds read low 0.975 | S. cerevisiae deletion strains, locus YNL298W, strain CLA4, active compounds read low 0.971 | S. cerevisiae deletion strains, locus YNL307C, strain MCK1, active compounds read low 0.968 | S. cerevisiae deletion strains, locus YNL322C, strain KRE1 (second series), active compounds read low 1.02 | S. cerevisiae deletion strains, locus YNL322C, strain KRE1, active compounds read low 0.992 | S. cerevisiae deletion strains, locus YNR049C, strain mso1, active compounds read low 1.01 | S. cerevisiae deletion strains, locus YNR052C, strain pop2, active compounds read low 0.973 | S. cerevisiae deletion strains, locus YOL006C, strain TOP1, active compounds read low 1.03 | S. cerevisiae deletion strains, locus YOL012C, strain htz1 0.904 | S. cerevisiae deletion strains, locus YOL147C, strain pex11, active compounds read low 0.986 | S. cerevisiae deletion strains, locus YOR001W, strain rrp6, active compounds read low 0.972 | S. cerevisiae deletion strains, locus YOR061W, strain CKA2, active compounds read low 0.98 | S. cerevisiae deletion strains, locus YOR069W, strain VPS5, active compounds read low 0.989 | S. cerevisiae deletion strains, locus YOR070C, strain gyp1, active compounds read low 1 | S. cerevisiae deletion strains, locus YOR080W, strain dia2, active compounds read low 1.01 | S. cerevisiae deletion strains, locus YOR083W, strain WHI5, active compounds read low 1.02 | S. cerevisiae deletion strains, locus YOR106W, strain vam3, active compounds read low 1.02 | S. cerevisiae deletion strains, locus YOR136W, strain idh2, active compounds read low 0.98 | S. cerevisiae deletion strains, locus YOR144C, strain elg1, active compounds read low 0.978 | S. cerevisiae deletion strains, locus YOR184W, strain ser1, active compounds read low 0.961 | S. cerevisiae deletion strains, locus YOR231W, strain MKK1, active compounds read low 0.979 | S. cerevisiae deletion strains, locus YOR265W, strain rbl2, active compounds read low 1.02 | S. cerevisiae deletion strains, locus YOR270C, strain vph1, active compounds read low 1.02 | S. cerevisiae deletion strains, locus YOR290C, strain snf2, active compounds read low 0.999 | S. cerevisiae deletion strains, locus YOR316C, strain cot1, active compounds read low 0.974 | S. cerevisiae deletion strains, locus YPL051W, strain arl3, active compounds read low 1.01 | S. cerevisiae deletion strains, locus YPL078C, strain atp4, active compounds read low 1.01 | S. cerevisiae deletion strains, locus YPL106C, strain sse1, active compounds read low 1.04 | S. cerevisiae deletion strains, locus YPL240C, strain hsp82, active compounds read low 1.01 | S. cerevisiae deletion strains, locus YPL241C, strain CIN2, active compounds read low 0.997 | S. cerevisiae deletion strains, locus YPL256C, strain CLN2, active compounds read low 0.978 | S. cerevisiae deletion strains, locus YPR119W, strain clb2, active compounds read low 0.98 | S. cerevisiae deletion strains, locus YPR141C, strain kar3, active compounds read low 0.976 | S. cerevisiae deletion strains, locus YPR163C, strain tif3, active compounds read low 0.983 | S. cerevisiae deletion strains, locus YPR167C, strain met16, active compounds read low 0.974 | S. cerevisiae deletion strains, strain wtn01, active compounds read low 0.971 | S. cerevisiae strains, strain wild type, active compounds read low 0.995
